# Hits are enriched below; roughly 21% of the tested compounds scored in any of these assays.
# Pf growth 96h: inhibits malaria parasite growth, 96 h; P. falciparum luciferase reporter growth, 96 h; Potency, µM (top dose mostly 28.7 µM), inactives show at the top dose activity change, negative = inhibition, usual class: inhibitors; 320,000 compounds, 6.9% hits; AID 504834; also: potency is read from the fitted curve at half-maximal effect; % is scaled to controls: 0 for no effect and ±100 for the full control effect
#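 Delayed-death screen, second-generation endpoint: infected erythrocytes, 2% hematocrit, 0.05% parasitemia final; 96 hours at 37 C, 5% CO2; luciferase detection reagent; luminescence decrease equals reduced growth.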
# Pf growth 48h: inhibits P. falciparum growth in the first generation, 48 h. 310,000 compounds, 5.9% hits. Potency, µM (top dose mostly 28.7 µM), inactives show at the highest dose activity change, negative = inhibition, usual class: inhibitors. P. falciparum luciferase growth in erythrocytes, 48 h; also: potency is read from the fitted curve at half-maximal effect; % is scaled to controls: 0 for no effect and ±100 for the full control effect
#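 Luminescence readout; reporter = integrated firefly luciferase in P. falciparum. RBC culture at 2% hematocrit, 0.1% parasitemia final, 37 C/5% CO2; decreased signal taken as growth inhibition.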
# Shiga toxin inh: inhibitors of Shiga toxin in Vero cells. Vero cells, Shiga toxin protein synthesis inhibition reporter. inhibition, % at 38.7 µM. 290,000 compounds, 9.2% hits. AID 2315; in the data active = inhibition mostly above about 28%, no sharp cut-off; inactive = mostly below about 43%; also: 0% is about no effect
# FBPA Giardia inh: inhibitors of Giardia lamblia fructose-1,6-bisphosphate aldolase | A8B2U2 | purified Giardia FBPA | Potency, µM (doses to about 59.6 µM), for the others: top-dose activity, negative = inhibition, actives largely listed as inhibitors | 290,000 compounds, 0.71% hits | AID 2451; also: potency is read from the fitted curve at half-maximal effect; % is scaled to controls: 0 for no effect and ±100 for the full control effect; nearly all actives have a fitted effect of over 55% in size
# Target sequence (A8B2U2 whole entry, looked up): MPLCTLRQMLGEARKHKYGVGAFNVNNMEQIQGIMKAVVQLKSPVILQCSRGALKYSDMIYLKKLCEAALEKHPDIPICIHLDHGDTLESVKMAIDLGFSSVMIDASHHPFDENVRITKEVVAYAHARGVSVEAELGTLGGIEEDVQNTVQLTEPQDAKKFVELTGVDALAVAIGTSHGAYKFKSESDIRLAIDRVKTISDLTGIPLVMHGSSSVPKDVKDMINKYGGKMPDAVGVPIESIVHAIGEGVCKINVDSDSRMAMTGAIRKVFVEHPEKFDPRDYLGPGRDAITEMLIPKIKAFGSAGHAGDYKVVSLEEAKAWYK
#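 40 nM FBPA preincubated 10 min at RT with compound (up to 57.5 uM final), then substrate plus GAPDH/TPI/NAD/arsenate coupling and diaphorase/resazurin added. Fluorescence read after 20 min at RT, 525/598 nm.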
# Cycloheximide cs: counter-screen hit for Shiga toxin inhibitors, cycloheximide; AID 2314; max response, %; 300,000 compounds, 12% hits; cell reporter, cycloheximide protein synthesis inhibition counterscreen; in the data active = max response mostly above about 13%, no sharp cut-off; inactive = mostly below about 14%; also: read at 38.3 µM for the half of the compounds with a filed dose; 0% is about no effect
# NS1 inh: blocks influenza NS1 protein function. Potency, µM (top dose mostly 46.1 µM), inactives show top-dose activity, positive = more growth. AID 2326. 270,000 compounds, 0.4% hits; calls by dose curve; also: potency is read from the fitted curve at half-maximal effect; actives are rising curves; nearly all actives have a fitted effect of over 50% in size
#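 S. cerevisiae expressing influenza A NS1, grown in glucose, washed, then diluted 1:100 into pH 6.0 -URA galactose medium with 23 nl compound. Growth recovery read as OD600; NS1-free strain serves as control.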
# * marks the source's active call; other numbers are inactive results; ? = inconclusive; nt = no result given; [ ] = remark or other dose. Unless noted, calls follow the shape of the dose curve; as a rule, active = well fitted curve in the direction sought with a large enough effect; inconclusive = small, poorly fitted or top-dose-only effect, or another doubt; inactive = no such curve, though single readings can be large; an effect the other way counts as inactive or inconclusive.
SMILES,Pf growth 96h,Pf growth 48h,Shiga toxin inh,FBPA Giardia inh,Cycloheximide cs,NS1 inh
COc1cc(C2N(c3ccccc3)CCN2c2ccccc2)ccc1OC(C)=O,-13.8%,20.1%,55.9,-14.3%,47.1*,?
O=S(=O)(Cc1ccccc1)Nc1ccc(F)cc1,22.6%,16.6%,-7.8,-3.3%,-2.8,0.8%
COc1cccc(C(=O)Nc2ccc3c(c2)C(=O)NC3=O)c1,82.4%,36.2%,25.5,-2.9%,2.2,4.6%
CN(C)c1ccc(-c2ccc(C3C4C=CCCC4(C)C(=O)N3Cc3ccccc3)c(F)c2)cc1 (stereo not given),nt,nt,18.0,-4.7%,22.0,nt
CCc1cc2cc(C)ccc2nc1SCC(=O)N1CC(=O)Nc2ccccc21,4.8%,?,-13.5,6.9%,-1.2,4.9%
Cn1c(Cc2cccs2)nnc1SCC(=O)Nc1ccccc1F,1.0%,?,nt,nt,nt,nt
CC(C)(C)NC(=O)NC(=O)COc1ccc(Br)cc1Br,265.1%,236.5%,135.7*,0.0%,90.4*,-41.6%
OCCNc1nc(Nc2ccccc2)nc2ccccc12,45.7%,?,21.9,0.6%,7.3,-13.1%
CCOC(=O)c1ccc2c(c1)n(CCCS(=O)(=O)[O-])c(/C=C/c1ccc(Cl)cc1)[n+]2CC,?,9.28µM*,-0.8,6.9%,6.9,0.8%
COC(=O)c1ccccc1S(=O)(=O)N1CCC(C(=O)NCCC2=CCCCC2)CC1,-19.8%,?,nt,nt,nt,nt
O=S(=O)(Cc1ccccc1)N1CCN(Cc2ccc(Br)cc2)CC1,?,28.4%,30.9*,nt,34.8*,-14.3%
COc1cccc(NC(=O)Nc2ccc(C(C)(C)C)cc2)c1,32.1%,?,51.1*,-17.4%,25.4*,-42.2%
Cc1cc(-c2ccccc2)c2c(n1)sc1c(O)cc(=O)[nH]c12,22.8%,7.2%,-19.0,11.9%,0.1,12.3%
CCOc1ccc(N2C(=O)C3ON(c4ccccc4)C(c4cccs4)C3C2=O)cc1 (stereo not given),68.1%,11.7µM*,-10.3,5.9%,-4.2,1.8%
CCCC(C)c1nnc(NC(=O)CCS(=O)(=O)c2ccccc2)s1 (stereo not given),23.6%,10.9%,-13.7,4.5%,-2.4,-0.2%
CCOc1ccc(CSC(=N)N)cc1Cl,?,?,-2.2,-26.2%,-2.9,2.1%
CCCCN1CCCC[C@H]1C(=O)Nc1c(C)cccc1C,14.4%,-4.1%,-4.9,-7.1%,4.5,nt
COc1ccc(NC(=O)c2cc3c(s2)CCC(C)C3)cc1S(=O)(=O)N1CCOCC1 (stereo not given),7.38µM*,?,11.0,-1.3%,10.2,?
O=C(Cc1ccccc1F)Nc1ccc2c(c1)CCC2,199.6%,110.0%,72.7*,-11.6%,28.1,-3.7%
C=CCS/C(N)=N\N=C\c1c(O)ccc2ccccc12,66.9%,69.8%,114.0*,-15.4%,43.6*,-3.5%
O=C(NCc1ccco1)c1c(O)c2cccc3c2n(c1=O)CCC3,13.1µM*,13.0%,13.7,-0.5%,-1.9,-4.5%
Cc1cccc(C)c1NC(=S)N/N=C1\CC2CC=CC12 (stereo not given),9.28µM*,?,20.5,-15.8%,-1.1,2.0%
CCOC(=O)C1CCCN(S(=O)(=O)CCNC(=O)c2cccc(OC)c2)C1 (stereo not given),-24.1%,7.2%,nt,nt,nt,nt
O=[N+]([O-])c1cccc(/C=N/Nc2nccnc2Cl)c1,86.4%,169.2%,76.7*,-24.7%,42.1*,5.9%
COc1cc(C(=O)N(C)C2CCCCC2)ccc1OC1CCN(C(C)=O)CC1,?,-6.6%,nt,-7.7%,1.4,-14.4%
SMILES,Pf growth 96h,Pf growth 48h,Shiga toxin inh,FBPA Giardia inh,Cycloheximide cs,NS1 inh
Cc1ccc(NC(=O)C2CCN(S(=O)(=O)c3ccc4c(c3)NC(=O)C(C)S4)CC2)cc1C (stereo not given),?,10.4µM*,-6.4,nt,7.9,28.3%
CN(C(=O)c1ccc(C#N)cc1)c1nnc(-c2cnccn2)s1,92.1%,0.2%,2.2,2.5%,-3.1,-78.9%
O=C(N/N=C/c1ccccc1O)c1cc(=O)[nH]c2ccccc12,0.8%,26.0%,22.9,?,11.1,1.9%
CC1CCc2cc(F)ccc2N1C(=O)CSc1nnc2c(n1)[nH]c1ccccc12 (stereo not given),?,1.47µM*,18.6,-16.2%,-2.8,12.8%
O=C(Nc1ccc2nc(-c3ccccc3)[nH]c2c1)c1ccco1,-11.1%,?,46.8*,-5.2%,36.4*,-10.5%
CCOC(=O)C1=C(O)CSC1=Nc1ccc(Cl)cc1,10.4µM*,10.4µM*,20.9,2.1%,6.2,-4.5%
CCC(=O)NC(=S)Nc1cccc(C(C)=O)c1,37.5%,2.4%,-3.0,1.4%,1.1,4.7%
Clc1ccc2sc(C3CCNCC3)nc2c1,153.8%,63.6%,56.2*,-12.1%,35.8*,-2.8%
Cc1ccc(NC(=O)CCCN2C(=O)NC(C)(C)C2=O)cc1,34.7%,-7.1%,nt,nt,nt,nt
COc1ccc(Br)cc1C(=O)Nc1ccc(Cc2ccncc2)cc1,?,?,-6.6,-0.4%,-4.6,-12.5%
O=C(COc1c(Br)cc(Br)c2cccnc12)N1CCCCC1,11.5%,16.4%,-4.4,?,8.6,nt
Cc1ccc2sc(NNC(=O)c3cc(=O)c4ccccc4o3)nc2c1C,?,-33.6%,43.6*,22.3µM*,15.6*,16.1%
Cc1ccc(C(=O)Oc2cccc(NC(=O)c3ccccc3)c2)cc1C,28.1%,40.8%,6.8,0.2%,16.4*,-15.7%
O=C1[C@@H]2[C@H]3[C@H](O)[C@H](O)C/C(=N/OCc4ccccc4)[C@H]3CC[C@H]2C(=O)N1c1ccc(F)cc1F,nt,nt,nt,1.0%[12.9 µM],nt,nt
CCn1cc(C(=O)NCCCOC(C)C)c(=O)c2cc(S(=O)(=O)N3CCC(C)CC3)ccc21,1.04µM*,?,-1.7,-2.1%,-6.3,22.3%
COc1ccc(/C=N/N=C2/SCC(=O)N2Cc2ccccc2)cc1,164.3%,144.3%,85.6*,0.3%,47.3*,2.1%
CC(=NCCc1ccccc1)c1c(O)n(C)c(=O)n(C)c1=O,-21.6%,5.9%,8.5,-7.0%,-0.6,-4.3%
O=C(Nc1ccc(C(=O)O)cc1)/C(=C\c1ccco1)NC(=O)c1ccco1,?,-13.5%,-7.6,-8.5%,4.5,26.6%
Cc1cc(-c2csc(Nc3ccccn3)n2)ccc1F,?,-13.2%,115.9*,6.5%,42.4*,-21.0%

# High-throughput results as filed in PubChem.
